The text below walks through data of PubChem BioAssay (NCI).

Some test systems named below: SK-MEL-2 melanoma; EKVX NSCLC; TK-10 renal; ACHN renal; CAKI-1 renal; A498 renal; CCRF-CEM leukemia; MOLT-4 leukemia; UO-31 renal; SN12C renal.
Common to all, as to experiment: NCI-60 one-dose screen, 48 h (100 = growth as untreated, 0 = no growth, -100 = all killed)
Common to all, as to settings: 10 µM unless noted

Each structure is given as a SMILES string. About 83,000 compounds went through this panel and 20% of them were active in at least one assay; those are over-represented in the sample as a whole.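 Step 1: grow cells in 96-well plates. Step 2: add test compound at a single concentration. Step 3: incubate 48 h. Step 4: record percent growth.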 Unmarked numbers belong to inactive results. Active and inactive are the calls of the source. Rule for the calls: active = growth percent below 10; inactive = the rest.

As for `Cc1cc(-c2ccc(Cl)cc2)n(Cc2nnc(SCC(=O)Nc3ccc(S(N)(=O)=O)cc3)n2-c2ccc([N+](=O)[O-])cc2)n1`, the growth was 87% in the test with SK-MEL-2 melanoma; 75.1% in the test with EKVX NSCLC; 105% with TK-10 renal; 79.1% with ACHN renal; 71.2% with CAKI-1 renal; 84.5% in the test on A498 renal. Moreover, the growth with CCRF-CEM leukemia is 79.8%; in the test with MOLT-4 leukemia, 54.4%.

With `O=C(CN1CCN(c2cc(=O)[nH]c3ccc(F)cc23)CC1)Nc1ccc(Cl)cc1`, the growth was 66.2% with SK-MEL-2 melanoma; 69.9% in the test with EKVX NSCLC; 75.2% with UO-31 renal; 62.2% with TK-10 renal; 57% in the test on ACHN renal; 72.6% with CAKI-1 renal. Also, the figures for the growth in the test with A498 renal and in the test on MOLT-4 leukemia were 54.9% and 92.4%, respectively.

As to `NC(N)=Nc1ccc(Oc2cccc(NC(N)=Nc3ccc(Cl)c(C(F)(F)F)c3)c2)cn1`, the growth in the test with SK-MEL-2 melanoma is 59.5%; with EKVX NSCLC, 65.5%; in the test with UO-31 renal, 78.9%; in the test with TK-10 renal, 69.3%; with ACHN renal it was 88.3%; with A498 renal it was 36.7%. Also, the values for the growth with CCRF-CEM leukemia and in the test with MOLT-4 leukemia were 23.9% and 23.6%, respectively.

Consider `CCCSc1nc(Nc2ccc(/C(C)=N\NC(N)=S)cc2)c(C#N)c(-c2ccccc2)n1`, for which the growth in the test on SK-MEL-2 melanoma is 87.9%; with EKVX NSCLC, 74.4%; in the test with UO-31 renal, 46.9%; in the test with TK-10 renal, 95%; with ACHN renal, 35.4%; in the test on CAKI-1 renal it was 48.1%. Besides, the growth with A498 renal is 102%; in the test on MOLT-4 leukemia, 52.8%.

With `Cn1cc(CNc2nc3ccc(OC/C(=C/F)CN)cc3o2)ccc1=O`, the growth with SK-MEL-2 melanoma is 114%; with EKVX NSCLC it was 98.4%; in the test on UO-31 renal, 93.1%; in the test with TK-10 renal it was 107%; in the test on ACHN renal, 105%; in the test with CAKI-1 renal, 91%. The growth with A498 renal is 102%; in the test on CCRF-CEM leukemia, 107%; with MOLT-4 leukemia, 104%.

Take `CCCn1cnc2c(c1=N)C(c1ccc(Cl)cc1)c1sc3c(C)cccc3c1O2` (configuration not stated): the growth with SK-MEL-2 melanoma is 33.5%; in the test on EKVX NSCLC it was 42.7%; with UO-31 renal, 32.2%; in the test with TK-10 renal, 93.3%; in the test on ACHN renal it was 29.1%; in the test on CAKI-1 renal it was 29.8%. For the same compound, the growth in the test on A498 renal is -13.1% (active); in the test on CCRF-CEM leukemia, 3.96% (active); with MOLT-4 leukemia, 15.5%.

As for `CCNC(=O)N1CCc2cc(OC)c(OCCc3ccc(OC)c(N)c3)cc2C1c1ccc(C)cc1C` (configuration not stated), the growth in the test with SK-MEL-2 melanoma is 4.33% (active); in the test with SN12C renal it was 22.6%; in the test on UO-31 renal, 30.4%; with TK-10 renal, 56.1%; in the test with ACHN renal, 27.6%; in the test with CAKI-1 renal, 22.9%. The growth in the test with A498 renal is -5% (active); in the test with CCRF-CEM leukemia, 34.5%; in the test with MOLT-4 leukemia it was 29.3%.

In the case of `CCN(CC)c1ccc2c(c1)Oc1nc(N)c(C#N)c(N)c1C2Sc1ccc(F)cc1` (configuration not stated), the growth with SK-MEL-2 melanoma is -61.3% (active); with SN12C renal it was -77.8% (active); with UO-31 renal, -99.5% (active); with TK-10 renal it was -33.6% (active); in the test with ACHN renal, -91% (active); in the test with CAKI-1 renal it was -81.9% (active). In addition, the growth with A498 renal is -1.93% (active); in the test on CCRF-CEM leukemia it was -23% (active); with MOLT-4 leukemia, -12.8% (active).

`CC(C)(C)c1ccc(C(=O)Nc2nc3ccc(O)cc3s2)cc1`: the growth is 71.4% with SK-MEL-2 melanoma; 53.5% with SN12C renal; 25.5% in the test on UO-31 renal; 74.9% with TK-10 renal; 39% in the test on ACHN renal; 15.1% with CAKI-1 renal. For the same compound, the results for the growth in the test with A498 renal, with CCRF-CEM leukemia and with MOLT-4 leukemia were 48.7%, 41.9% and 33%, respectively.

With `COc1ccc(C2CC(c3ccc(Nc4nc(NCCO)nc(N5CCOCC5)n4)cc3)=Nc3c(N)nc(N)nc3N2)cc1` (configuration not stated), the growth in the test on SK-MEL-2 melanoma is 107%; with SN12C renal, 96.9%; with UO-31 renal, 93.7%; in the test on TK-10 renal, 115%; in the test with ACHN renal it was 102%; in the test on CAKI-1 renal, 94.3%. Besides, the growth in the test with A498 renal was 87.9%; in the test with CCRF-CEM leukemia, 105%; with MOLT-4 leukemia, 102%.

Consider `COc1ccc(/C(N)=N/C(N)=N/c2nc3ccccc3s2)cc1`, for which the growth with SK-MEL-2 melanoma was 66.7%; in the test with EKVX NSCLC it was 61%; in the test on UO-31 renal, 57.4%; with TK-10 renal, 117%; with ACHN renal, 80.8%; with CAKI-1 renal it was 40%. Also, the values for the growth in the test with A498 renal and in the test with MOLT-4 leukemia were 64.9% and 74.6%, respectively.

Turning to `NS(=O)(=O)c1ccc(Nc2nc(SCc3ccccc3)nc3ccccc23)cc1`, the growth in the test on SK-MEL-2 melanoma was 92.4%; in the test on EKVX NSCLC, 77.7%; in the test on UO-31 renal, 46.9%; in the test on TK-10 renal, 81.5%; in the test with CAKI-1 renal it was 49.1%; with A498 renal, 48.5%. Further, the values for the growth with CCRF-CEM leukemia and in the test with MOLT-4 leukemia were 41.8% and 43.9%, respectively.

As for `COc1c(N2CC3CCCNC3C2)c(F)cc2c(=O)c(C(=O)N/N=C/c3ccccc3)cn(C3CC3)c12` (configuration not stated), the growth in the test on SK-MEL-2 melanoma was 111%; in the test on EKVX NSCLC it was 94.7%; with UO-31 renal, 86.4%; in the test with TK-10 renal, 99.5%; with CAKI-1 renal, 91.9%; with A498 renal it was 74.9%. For the same compound, the growth was 78.2% in the test on CCRF-CEM leukemia and 79.3% with MOLT-4 leukemia.

Consider `Nc1ccccc1NC(=O)c1ccc(NC(=O)C/C=C/c2cccnc2)cn1`, for which the growth in the test with SK-MEL-2 melanoma is 15.9%; in the test with EKVX NSCLC it was 52.9%; with UO-31 renal, 0.829% (active); in the test with TK-10 renal, 17.4%; with ACHN renal, 26.1%; with CAKI-1 renal, 29.2%. In addition, the growth was -35.3% (active) in the test with A498 renal, 15.8% in the test with CCRF-CEM leukemia and 17.3% in the test on MOLT-4 leukemia.

On to `O=C1Nc2ccccc2/C1=C/c1ccc(COCC2CO2)n1-c1ccc(O)cc1` (configuration not stated), for which the growth in the test on SK-MEL-2 melanoma was 101%; with EKVX NSCLC, 102%; in the test with TK-10 renal, 104%; with ACHN renal, 97%; with CAKI-1 renal, 98.3%; with A498 renal, 115%. The results for the growth in the test with CCRF-CEM leukemia and with MOLT-4 leukemia were 89.2% and 98.8%, respectively.
